Among the data in PubChem BioAssay are z-score and composite z-score values, retold here.

Calls of active or inactive are those of the source. Unless noted, how the calls were made is not given here.

A short description of assay [1]: resazurin metabolic signal in HepG2 cells – cell-based, resazurin fluorescence, 24 h, PK04 Diversity Set, profiling panel (AID 1172). Further: test concentration not given here. As to conditions: HepG2 viability, higher = more signal.
Assay [2] is described as follows: budding yeast growth changes without added modifier – OD600, strain BY4716, 24 h, basal condition, primary screen (AID 1173). The note with it: S. cerevisiae BY4716 growth, OD600, 24 h; higher = more signal, called active from +8 up or from −8 down.
A short description of assay [3]: viability profiling in MM1S myeloma cells – cell-based, resazurin fluorescence, basal, 24 h, PK04 Diversity Set, profiling panel (AID 1174).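 Further: MM1S multiple myeloma cell line; test concentration not given here.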 The note with it: higher = more signal, called active from +8 up or from −8 down.
In assay [4] the target is Dihydroorotate dehydrogenase (quinone), mitochondrial (Plasmodium falciparum (isolate 3D7)) (UniProt Q08210). Nature of the assay: inhibition of P. falciparum DHODH – biochemical, C-terminal His tag, absorbance 600 nm, primary screen (AID 1175).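 Further: recombinant parasite enzyme with a five histidine tag at its C terminus; test concentration not given here.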 The note with it: PfDHODH enzyme, DCIP absorbance 600 nm; higher = more signal, called active from +8 up or from −8 down.
A short description of assay [5]: inhibition of PAO1 biofilm formation – strain PAO1, LB-PBS medium, absorbance 600 nm, primary screen (AID 1176). Further: test concentration not given here. As to conditions: P. aeruginosa PAO1 growth/biofilm, A600, 12 h; higher = more signal.
Assay [6] in a line: growth modulation of vineyard yeast isolate – strain RM11-1a, OD600, basal, 24 h, primary screen (AID 1177).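 Further: cultures grown under basal conditions with no added stressor; test concentration not given here.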 As to conditions: S. cerevisiae RM11-1a growth, OD600, 24 h; higher = more signal, called active from +8 up or from −8 down.
Assay [7] is described as follows: growth of efflux-deficient E. coli DRC39 – strain DRC39, OD650, 24 h, E. coli filamentation inducers, primary screen (AID 1178).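 Further: growth measured as culture turbidity by optical density at 650 nm; test concentration not given here.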 As to conditions: E. coli DRC39 acrAB, higher = more signal, called active from +8 up or from −8 down.
Assay [8] can be described thus: growth of efflux-deficient E. coli DRC39 – strain DRC39, OD650, 48 h, E. coli filamentation inducers, primary screen (AID 1179).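 Further: screen aims at cell division blockers that make cells filament.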 As to conditions: E. coli DRC39 delta-acrAB growth, higher = more signal, called active from +8 up or from −8 down.
The nature of assay [9]: viability profiling in RPMI8226 myeloma cells – cell-based, resazurin fluorescence, basal, 24 h, PK04 Diversity Set, profiling panel (AID 1180).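 Further: RPMI8826 multiple myeloma cell line at 5000 cells per well; test concentration not given here.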 The note with it: higher = more signal.
For assay [10], the target named is E3 ubiquitin-protein ligase XIAP (Homo sapiens) (UniProt P98170). Put plainly: small molecules binding XIAP protein – biophysical, small-molecule microarray, fluorescence 635 nm, primary screen (AID 1181).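 Further: score merges 667 nm emission and signal to noise over triplicate slides.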 As to conditions: higher = more signal.
Chain of E3 ubiquitin-protein ligase XIAP (Homo sapiens) (P98170 whole entry, looked up): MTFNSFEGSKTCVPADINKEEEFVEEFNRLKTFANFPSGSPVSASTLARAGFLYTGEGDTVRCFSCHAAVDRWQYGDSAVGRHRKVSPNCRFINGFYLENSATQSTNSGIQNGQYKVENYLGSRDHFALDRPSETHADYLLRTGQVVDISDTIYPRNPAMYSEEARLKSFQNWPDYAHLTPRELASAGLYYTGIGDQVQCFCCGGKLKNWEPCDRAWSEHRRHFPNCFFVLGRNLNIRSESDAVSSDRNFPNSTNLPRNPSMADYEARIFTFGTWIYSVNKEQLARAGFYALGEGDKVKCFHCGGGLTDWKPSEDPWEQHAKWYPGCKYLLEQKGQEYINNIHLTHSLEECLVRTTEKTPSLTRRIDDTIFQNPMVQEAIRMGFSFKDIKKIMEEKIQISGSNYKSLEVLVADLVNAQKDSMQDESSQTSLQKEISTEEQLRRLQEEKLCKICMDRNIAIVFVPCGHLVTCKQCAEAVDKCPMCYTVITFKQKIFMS

Chain of Dihydroorotate dehydrogenase (quinone), mitochondrial (Plasmodium falciparum (isolate 3D7)) (Q08210 whole entry, looked up): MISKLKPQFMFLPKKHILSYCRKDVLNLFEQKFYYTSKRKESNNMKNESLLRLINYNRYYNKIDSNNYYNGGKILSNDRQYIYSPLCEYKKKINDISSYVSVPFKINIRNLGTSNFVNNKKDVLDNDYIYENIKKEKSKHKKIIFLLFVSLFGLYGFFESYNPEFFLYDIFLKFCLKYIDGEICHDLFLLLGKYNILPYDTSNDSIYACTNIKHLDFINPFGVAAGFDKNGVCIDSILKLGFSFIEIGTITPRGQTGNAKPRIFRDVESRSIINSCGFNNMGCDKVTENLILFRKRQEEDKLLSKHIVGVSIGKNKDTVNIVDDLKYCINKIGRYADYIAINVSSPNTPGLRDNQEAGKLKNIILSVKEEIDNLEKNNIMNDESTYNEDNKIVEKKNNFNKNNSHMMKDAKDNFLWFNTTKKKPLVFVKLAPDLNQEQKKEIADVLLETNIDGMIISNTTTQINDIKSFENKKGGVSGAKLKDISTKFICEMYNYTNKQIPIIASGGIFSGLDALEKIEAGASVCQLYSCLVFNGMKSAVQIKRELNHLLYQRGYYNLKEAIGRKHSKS

For the compound `COC(=O)[C@H](C)NC(=O)CCC1CC(OC(=O)NCc2ccc3c(c2)OCO3)CC2(CCCC(COC(=O)NCC(c3ccccc3)c3ccccc3)O2)O1` (stereo not given in full), the z-score in [1] is 0.0245; in [2], -1.23 (inactive); in assay [3], 0.177 (inactive); in [5], -0.895 (inactive); in [6], 0.0477 (inactive); in assay [7], -0.341 (inactive). Also, the z-score in [8] is 0.532 (inactive); in assay [9], -0.0511. The composite z-score was -2.67 (inactive) in [4] and -0.0734 in [10].
In the case of `CCOC(=O)NN=C1C[C@@H](O)[C@@H](O)[C@@H]2[C@@H]3C(=O)N(Cc4ccccc4)C(=O)[C@@H]3CC[C@H]12`, the z-score in [1] was 1.16; in assay [2], -0.892 (inactive); in assay [3] it was 1.41 (inactive); in assay [5], 0.483 (inactive); in assay [6], -1.1 (inactive); in assay [7] it was -0.077 (inactive). The z-score in assay [8] is 0.495 (inactive); in assay [9], 1.89. The results for the composite z-score in [4] and in assay [10] were -0.451 (inactive) and -0.27, respectively.
Turning to `C[C@H]1CC[C@H]2C(=O)OC(CO)CN2[C@@H]1c1ccc(Br)cc1` (stereo not given in full), the z-score in assay [1] was 0.228; in [2] it was -1.23 (inactive); in assay [3] it was -0.0363 (inactive); in assay [5] it was 0.967 (inactive); in [6], -0.373 (inactive); in assay [7] it was -0.472 (inactive). Also, the values for the z-score in assay [8] and in assay [9] were -0.304 (inactive) and 0.979, respectively. Besides, the figures for the composite z-score in [4] and in assay [10] were -0.0747 (inactive) and 0.213, respectively.
Consider `CCc1cc2c(nc1CC)CCN(CCC(C)=NO[C@@H](C)c1cn([C@H](CO)Cc3ccccc3)nn1)C2`, for which the z-score in [1] is -0.301; in assay [2], -0.841 (inactive); in [3] it was -1.79 (inactive); in assay [5], -0.218 (inactive); in assay [6], 0.804 (inactive); in assay [7], 0.294 (inactive). The z-score in assay [8] was 0.67 (inactive); in [9], 0.659. Moreover, the results for the composite z-score in [4] and in [10] were -1.3 (inactive) and -0.0602, respectively.
As to `COc1ccc(COC(=O)NN=C2C[C@@H](O)[C@@H](O)[C@@H]3[C@@H]4C(=O)N(c5cccc(Oc6ccccc6)c5)C(=O)[C@@H]4CC[C@@H]23)cc1`, the z-score in assay [1] is 0.702; in assay [2] it was 0.968 (inactive); in [3], 0.106 (inactive); in assay [5] it was -0.282 (inactive); in assay [6], 1.65 (inactive); in [7] it was -0.401 (inactive). The values for the z-score in [8] and in [9] were -0.587 (inactive) and 0.45, respectively. Moreover, the composite z-score in [4] is 0.861 (inactive); in [10], -0.22.
As to `CCOC(=O)[C@H](Cc1ccccc1)NC(=O)CCC1CC(OC(=O)NCCc2ccc(F)cc2)CC2(CCCC(COC(=O)NCCc3ccc(Cl)cc3)O2)O1` (stereo not given in full), the z-score is 0.072 in assay [1]; -0.0784 (inactive) in assay [2]; 0.231 (inactive) in assay [3]; -0.0569 (inactive) in assay [5]; 0.809 (inactive) in assay [6]; 0.869 (inactive) in assay [7]. Moreover, the z-score in assay [8] was 0.721 (inactive); in assay [9] it was 0.28. For the same compound, the values for the composite z-score in assay [4] and in assay [10] were -0.161 (inactive) and -0.0177, respectively.
For the compound `CCOC(=O)[C@H](CC(C)C)NC(=O)CCC1CC(OC(=O)NCCc2ccc(F)cc2)CC2(CCCC(COC(=O)NCCc3ccc(Cl)cc3)O2)O1` (stereo not given in full), the z-score in assay [1] was 0.182; in assay [2], 0.0981 (inactive); in assay [3], -0.0687 (inactive); in assay [5] it was 0.213 (inactive); in [6], -0.596 (inactive); in assay [7], -0.0646 (inactive). Moreover, the z-score is -0.617 (inactive) in assay [8] and 0.48 in [9]. The figures for the composite z-score in assay [4] and in assay [10] were -0.188 (inactive) and -0.247, respectively.
`COC(=O)CC=C[C@@H](C)[C@@H](C=NO[C@@H](C)c1cc(-c2c(C)cc(C)cc2C)no1)NS(=O)(=O)c1ccc(C)cc1`: the z-score was 0.245 in assay [1]; -0.358 (inactive) in [2]; -0.019 (inactive) in assay [3]; -0.998 (inactive) in [5]; -0.2 (inactive) in assay [6]; -1.1 (inactive) in assay [7]. In addition, the z-score is -1.55 (inactive) in assay [8] and -0.33 in assay [9]. The composite z-score in assay [4] is -2.27 (inactive); in assay [10], -0.169.
Consider `COc1cc(O)c(C(=O)C=Cc2ccc3c(c2)OCO3)c(OC)c1`, for which the z-score in [1] was 0.0215; in [2], 1.12 (inactive); in [3], -0.307 (inactive); in assay [5] it was 1.2 (inactive); in assay [6], 2.31 (inactive); in assay [7] it was -0.45 (inactive). Moreover, the figures for the z-score in [8] and in assay [9] were -1.04 (inactive) and -0.144, respectively. The values for the composite z-score in [4] and in [10] were 1.06 (inactive) and 0.215, respectively.
Turning to `COC(=O)[C@@H]1CC[C@H](C)[C@@H](c2ccc(C)cc2)N1C(=O)c1ccc(C=NO[C@@H](C)c2cn([C@H](CO)Cc3ccccc3)nn2)cc1`, the z-score was -1.27 in [1]; -0.476 (inactive) in assay [2]; -1.93 (inactive) in [3]; 0.171 (inactive) in [5]; 1.35 (inactive) in assay [6]; 0.836 (inactive) in assay [7]. Moreover, the z-score in [8] is 0.161 (inactive); in assay [9], -1.16. Moreover, the composite z-score was -1.41 (inactive) in assay [4] and -0.102 in [10].
In the case of `CC(C)=CCCC(C)=CCON=C1C[C@@H](O)[C@@H](O)[C@@H]2[C@@H]3C(=O)N(C(C)(C)C)C(=O)[C@@H]3CC[C@@H]12`, the z-score in assay [1] is -0.976; in [2], -0.0139 (inactive); in assay [3] it was 0.408 (inactive); in [5], 1.23 (inactive); in assay [6], -0.0348 (inactive); in assay [7], -0.106 (inactive). Also, the values for the z-score in [8] and in assay [9] were -1.26 (inactive) and -0.11, respectively. For the same compound, the composite z-score in [4] is 0.661 (inactive); in assay [10], -0.172.
For `CO[C@@H]1COC(=O)[C@@H](C)COC(=O)[C@@H](C)NC(=O)CC=C[C@@H]1C`, the z-score was -0.373 in [1]; -0.792 (inactive) in assay [2]; 1.2 (inactive) in assay [3]; -0.136 (inactive) in [5]; -1.99 (inactive) in assay [6]; -0.98 (inactive) in assay [7]. Further, the z-score in [8] was -1.13 (inactive); in assay [9], 0.635. Besides, the composite z-score in assay [4] was -4.92 (inactive); in [10], -0.271.
As to `CO[C@@H]1C=CCC(=O)N2CCC[C@H]2C(=O)OC[C@@H](C)C(=O)OC[C@H]1C`, the z-score in [1] was 1.12; in [2], -0.62 (inactive); in assay [3], 0.866 (inactive); in [5], 0.659 (inactive); in assay [6], -0.841 (inactive); in [7], 0.947 (inactive). Also, the z-score was 0.977 (inactive) in assay [8] and 0.218 in assay [9]. The composite z-score in assay [4] was 0.321 (inactive); in [10], 0.104.
